Mdm2 MdmX PPI = inhibitors of human Mdm2-MdmX association, primary screen, cell-based, luminescence, split luciferase, SaOS-2, uHTS; 330,000 tested, 3% active; SaOS-2 split-luciferase Mdm2/MdmX complementation; inhibition, % at 8 µM; AID 485346, 2010;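 active = inhibition of at least 50% at 8 µM in the primary screen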
Target sequence (O15151 whole entry, looked up): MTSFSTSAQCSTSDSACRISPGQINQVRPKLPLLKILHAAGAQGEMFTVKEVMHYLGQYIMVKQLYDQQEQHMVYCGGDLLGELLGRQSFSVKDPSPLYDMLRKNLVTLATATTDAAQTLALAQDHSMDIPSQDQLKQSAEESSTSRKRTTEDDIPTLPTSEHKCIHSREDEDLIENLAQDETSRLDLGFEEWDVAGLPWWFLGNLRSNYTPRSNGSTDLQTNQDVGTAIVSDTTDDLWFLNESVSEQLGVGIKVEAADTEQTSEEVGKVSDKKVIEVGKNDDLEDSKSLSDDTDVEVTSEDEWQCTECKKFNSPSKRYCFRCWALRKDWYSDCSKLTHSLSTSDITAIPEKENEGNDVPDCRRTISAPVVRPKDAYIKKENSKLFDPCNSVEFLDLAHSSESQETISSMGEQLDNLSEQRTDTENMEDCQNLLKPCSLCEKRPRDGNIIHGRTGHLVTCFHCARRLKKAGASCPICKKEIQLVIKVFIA
Target sequence (Q00987 whole entry, looked up): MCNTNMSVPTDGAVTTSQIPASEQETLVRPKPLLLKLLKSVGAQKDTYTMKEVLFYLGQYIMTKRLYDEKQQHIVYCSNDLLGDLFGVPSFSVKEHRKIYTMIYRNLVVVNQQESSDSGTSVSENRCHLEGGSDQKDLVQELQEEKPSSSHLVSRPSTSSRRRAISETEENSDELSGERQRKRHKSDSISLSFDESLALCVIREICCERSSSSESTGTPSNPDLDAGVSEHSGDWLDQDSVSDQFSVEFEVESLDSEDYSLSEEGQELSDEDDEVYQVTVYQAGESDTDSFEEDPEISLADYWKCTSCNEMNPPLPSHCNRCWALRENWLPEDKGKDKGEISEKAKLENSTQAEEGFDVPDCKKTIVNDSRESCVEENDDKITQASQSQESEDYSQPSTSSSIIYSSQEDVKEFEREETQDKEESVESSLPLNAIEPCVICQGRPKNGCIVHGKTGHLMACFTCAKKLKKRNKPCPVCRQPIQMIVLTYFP
NR3A LBD binder = binders of NR3A ligand-binding domain, primary screen, biophysical, differential scanning fluorimetry, uHTS; Glutamate receptor ionotropic, NMDA 3A (GRIN3A) ligand-binding domain; NR3A LBD differential scanning fluorimetry, Tm shift; 0% = protein alone, 100% = glycine-bound protein; Tm shift relative to glycine control, % at 25 µM; 340,000 tested, 2.5% active; AID 1259313, 2017;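 active = melting temperature shift of at least 10% of the positive control shift, at one fixed dose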
Beta cell apopt = inhibitors of cytokine-induced beta cell apoptosis, primary screen, luminescence; AID 435005, 2010; INS-1E cytokine-induced death, ATP luminescence, 48 h; percent of positive-control rescue, neutral wells zero; 300,000 tested, 0.8% active; protection from apoptosis, % (concentration not given with the values);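 active = Every replicate reaches about 75%, or at least half do and their mean reaches it too, limit read from the data; inconclusive = At least half of replicates reach the limit but their mean does not; inactive = Under half of replicates reach the limit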;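 note: higher means more ATP so stronger rescue from cytokine killing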
Gli-Sufu block = Gli-Sufu pathway antagonists, primary screen, luciferase luminescence, Sufu-KO-LIGHT cells, uHTS | Sufu-KO-LIGHT fibroblasts, Gli luciferase reporter luminescence | inhibition, % at 5 µM | 340,000 tested, 0.74% active | AID 588413, 2011;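 active = inhibition above about 55%, limit read from the data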
MPTP inh = mitochondrial permeability transition pore inhibitors, primary screen, biochemical, isolated mouse mitochondria, absorbance | Ca2+ swelling absorbance, 30 min | inhibition, % at 10 µM | 360,000 tested, 1.4% active;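 active = inhibition of 50% or more, scaled per plate between neutral and stimulator controls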
CSC inhib = cancer stem cell viability inhibitors, primary screen, luminescence; cancer stem cell-like cells viability; inhibition, % at 7.5 µM; 300,000 tested, 1.1% active; AID 2717, 2010; in the data active = inhibition above about 75%; inconclusive = no clear call, values can overlap the other calls; tested in HMLE shEcad cells
Mdm2-MdmX conf = Mdm2-MdmX complex disruptors, retested hits, confirmation, luminescence, single concentration | Mdm2-MdmX binding, luminescent assay | AID 489028, 2010 | 10,000 tested, 55% active | inhibition, % at 8 µM | shares compounds with Mdm2 MdmX PPI; in the data active = inhibition above about 40%
Full FLuc ctr = full-length luciferase signal inhibition, confirmation, counter-screen for Mdm2/MdmX interaction inhibitor project, cell-based, single concentration, SaOS-2. shares compounds with Mdm2 MdmX PPI. SaOS-2 full-length luciferase counterscreen, luminescence. inhibition, % at 8 µM. 6,200 tested, 77% active;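 active = mean inhibition at 8 µM reaching about 37%, which flags the compound as non-specific, limit read from the data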;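 note: p53-null SaOS-2 cells with luciferase driven by a doxycycline-inducible promoter; compound on cells about two nights before reading with doxycycline added after day one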
Hits are given with their value; . = inactive; ? = inconclusive; / = not tested or not shown; ! = not active in a repeat. In the library only some 6.6% were active in any assay of this set; here they are far more common.

SMILES	Mdm2 MdmX PPI	NR3A LBD binder	Beta cell apopt	Gli-Sufu block	MPTP inh	CSC inhib	Mdm2-MdmX conf	Full FLuc ctr
O=C(N/N=C/c1ccc(F)cc1)c1cccc(NC(=O)c2ccccc2Cl)c1	.	.	.	.	.	.	/	/
CC(C)n1cnc2c(N(C)c3ccccc3)nc(N(CCN(C)C)Cc3ccccc3)nc21	58.3	.	.	.	.	.	.	/
CC(=O)N(c1ccccc1)c1ccccc1[N+](=O)[O-]	/	/	/	/	.	/	/	/
COc1ccc(S(=O)(=O)N2CCCCC2)cc1NCC(=O)Nc1ccc(C)cc1	.	.	.	.	.	.	/	/
Cc1n[nH]c(C)c1CCOc1ccc(C(C)C)cc1	.	.	.	.	.	/	/	/
O=[N+]([O-])c1ccc(NCCCO)c(S(=O)(=O)N2CCOCC2)c1	.	.	.	.	.	.	/	/
COc1cc(/C=N/Nc2ccc([N+](=O)[O-])cc2S(=O)(=O)N2CCOCC2)cc(OC)c1OC	.	.	.	.	.	.	/	/
CCN1CCN(Cc2ccc(NC(=O)c3ccc(C)c(NC(=O)N4CCNC4=O)c3)cc2C(F)(F)F)CC1	59	.	.	.	.	.	40!	83
Cc1ccc(O)c(-c2cc(C(=O)NCc3ccncc3)[nH]n2)c1	.	.	.	.	.	.	/	/
O=C(CCS(=O)(=O)c1ccc(Cl)cc1)Nc1nc(-c2cccnc2)cs1	70	.	/	.	.	.	.	72
COC(=O)c1ccc(NC(=O)c2nc(S(=O)(=O)Cc3cccc(C)c3)ncc2Cl)cc1	76	.	75	.	.	110	91	52
O=S(=O)(Nc1ccc2c3c(cccc13)CC2)c1ccc(F)cc1	.	.	/	.	.	.	/	/
O=[N+]([O-])c1ccc(Sc2cccc3cccnc23)c([N+](=O)[O-])c1	93.0	.	80.0	.	.	.	86.5	56.5
CCc1ccc(NC(=O)Cc2c(C(=O)O)n(C)c3ccccc23)cc1	.	.	/	.	.	.	/	/
CCNC(=S)Nc1ccc(Cl)cc1	.	.	.	.	.	.	/	/
CCOc1cccc(-c2nnc3sc(-c4cc(OC)c(OC)c(OC)c4)nn23)c1	61	.	.	.	.	.	.	/
Cc1ccc2c(c1)c1c(n2CC(O)Cn2c(C)nc3ccccc32)/C(=N\O)CCC1 (stereo not given)	59.5	.	.	.	.	.	.	/
COc1ccc2nc(NC(=O)Nc3ccccc3OC)sc2c1	.	.	.	.	.	.	/	/
CN(N=Cc1ccccc1O)c1ccc2ccccc2n1	/	/	/	/	.	/	/	/
CCCC(=O)NC(NC(=S)Nc1ccc(S(N)(=O)=O)cc1)C(Cl)(Cl)Cl (stereo not given)	.	.	.	.	.	.	/	/
COc1cccc(/C=C2/SC(=S)N(CCC(=O)N3CCOCC3)C2=O)c1	53	.	.	.	.	/	.	/
CC1(C)N=C(N)N=C(N)N1c1ccccc1	.	.	.	.	.	.	/	/
Cc1ccc(N(CC(=O)NC(C)C)C(=O)CCC(=O)Nc2nccs2)cc1C	.	.	.	.	.	.	/	/
Cc1csc(NC(=O)c2cc3ccccc3o2)n1	.	.	.	.	.	/	/	/
O=C(CSc1nc2ccccc2c(=O)n1-c1ccc(Cl)cc1)N/N=C/C=C/c1ccccc1[N+](=O)[O-]	.	.	.	.	.	/	/	/
SMILES	Mdm2 MdmX PPI	NR3A LBD binder	Beta cell apopt	Gli-Sufu block	MPTP inh	CSC inhib	Mdm2-MdmX conf	Full FLuc ctr
COc1cccc(NC2=CC(=O)CC(C)(C)C2)c1	.	.	.	.	.	.	/	/
COc1ccc(C2c3ccc4ccccc4c3Oc3ncn(Cc4ccco4)c(=N)c32)cc1OC (stereo not given)	85.1	.	.	.	.	79.8	54.3	67.0
COc1cccc(-c2sc3ccc(OC)cc3c2-c2ccc(OCCN3CCCC3)cc2)c1	69	.	/	.	.	/	.	.
COc1nc(-c2ccccc2)cc(-c2ccc3c(c2)OCO3)c1C#N	57	.	.	.	.	.	58	58
CC(C)C[C@H](NC(=O)c1[nH]cnc1C(=O)N[C@@H](Cc1ccccc1)C(=O)OC(C)(C)C)C(=O)OC(C)(C)C	79.5	.	.	.	.	.	.	/
Cc1ccccc1Cn1c(=O)n(-c2ccccc2)c(=O)c2ccc(C(=O)NCc3ccco3)cc21	68	/	.	/	.	.	.	/
C=CCn1c(C(C)NC(=O)c2cccs2)n[nH]c1=S (stereo not given)	.	.	.	.	.	.	/	/
C=C(C)COc1ccc(-c2ncncc2-c2ccc(Br)cc2)c(O)c1	.	.	.	.	.	.	/	/
CN(C)c1ccc(S(=O)(=O)NCC(=O)N2CCN(c3ccccc3)CC2)cc1[N+](=O)[O-]	.	.	.	.	.	.	/	/
COc1ccc(Cn2c3ccc(OC)cc3c3nc4ccccc4nc32)cc1	51	.	.	.	.	?	.	/
Cc1cc2c(cc1C)N(Cc1ccc(Cl)cc1)C1=NCCCN12	56	.	.	.	.	.	.	90
O=C(NC(=S)Nc1ccc(N2CCN(C(=O)c3ccccc3)CC2)cc1)c1cccs1	51	.	/	.	.	/	.	/
O=C(CCS(=O)(=O)c1ccccc1)Nc1nc2ccc(F)cc2s1	67	.	.	.	.	.	65	72
COc1ccccc1CN(C)C(=O)c1cc(-c2cccs2)nc2ccccc12	61	.	.	.	.	.	.	57
O=C(CCN1CCN(C(c2ccccc2)c2ccccc2)CC1)N/N=C/c1ccc(O)cc1	.	.	.	.	.	/	/	/
CSCCC1NC(=O)N(CC(=O)Nc2ccc(-c3ccccc3)cc2)C1=O (stereo not given)	.	.	.	.	.	.	/	/
Cc1cc(C)c(OCC(=O)OC(C)C(=O)NCc2ccccc2)c(C)c1 (stereo not given)	.	.	/	.	.	/	/	/
CCOC(=O)/C=C/C(=O)Nc1ccc(S(=O)(=O)Nc2c(C)cc(C)cc2C)cc1	50	.	.	.	.	.	.	/
Cc1ccc(Cn2ccsc2=NC(=O)CCl)cc1	99	.	.	.	.	.	99	59
Cn1nc(C(=O)Nc2ccc(S(=O)(=O)Nc3ncccn3)cc2)ccc1=O	.	.	.	.	.	.	/	/
COc1ccc([N+](=O)[O-])cc1NC(=O)CSCc1ccc(Br)cc1	51.2	.	.	.	.	/	.	/

Bioassay records (PubChem)
